Compounds with a hit are over-represented: about 19% of the library has one in this group of screens.
SARS PLP yeast – blocks SARS-CoV papain-like protease in a yeast assay | S. cerevisiae expressing SARS-CoV PLpro, growth rescue | Potency, µM (doses to about 32.9 µM), without a hit: top-dose activity, positive = growth rescue, most hits filed as activators | hit rate 0.19% among 330,000 | AID 485353; calls by dose curve; also: potency is read from the fitted curve at half-maximal effect; 0% is about no effect; nearly all actives have a fitted effect of over 55% in size
Shiga toxin inh – blocks Shiga toxin action in Vero cells; Vero cells, Shiga toxin protein synthesis inhibition reporter; inhibition, % at 38.7 µM; hit rate 9.2% among 290,000; in the data active = inhibition mostly above about 28%, no sharp cut-off; inactive = mostly below about 43%; also: 0% is about no effect
AMA1-RON2 inh – inhibitors of Plasmodium falciparum AMA1-RON2 interaction. AlphaScreen AMA1-biotinylated RON2 peptide binding. Potency, µM (doses to about 58.2 µM), inactives show at the highest dose activity change, negative = inhibition, usual class: inhibitors. hit rate 0.2% among 360,000;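 also: potency is read from the fitted curve at half-maximal effect; 0% = vehicle wells and -100% = peptide control; nearly all actives have a fitted effect of over 45% in size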
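AMA1 (3D7) with his tag at 25 nM final met compounds first, then biotinylated RON2 peptide at 25 nM; detection used donor plus acceptor beads, 10 µg/mL apiece, read by AlphaScreen after 30 min at room temperature.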
Cycloheximide cs – counter-screen for Shiga toxin inhibitors: cycloheximide protein synthesis inhibition | hit rate 12% among 300,000 | cell reporter, cycloheximide protein synthesis inhibition counterscreen | max response, %; in the data active = max response mostly above about 13%, no sharp cut-off; inactive = mostly below about 14%; also: read at 38.3 µM for the half of the compounds with a filed dose; 0% is about no effect
Pf growth 96h – P. falciparum growth inhibition at 96 hour, primary screen for plastid delayed-death inhibitors | P. falciparum luciferase reporter growth, 96 h | Potency, µM (doses to about 28.7 µM), for the others: top-dose activity change, negative = inhibition, hits mostly inhibitors | hit rate 6.9% among 320,000 | AID 504834; also: potency is read from the fitted curve at half-maximal effect; % is scaled to controls: 0 for no effect and ±100 for the full control effect
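P. falciparum expressing integrated firefly luciferase grown in erythrocytes (2% hematocrit, 0.05% parasitemia final) with compounds for 96 hours at 37 C, 5% CO2. Growth inhibition read as loss of luminescence after adding luciferase detection reagent.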
Pf growth 48h – inhibits P. falciparum growth in the first generation, 48 h; P. falciparum luciferase growth in erythrocytes, 48 h; Potency, µM (top dose mostly 28.7 µM), for inactives: at the highest dose activity change, negative = inhibition, most hits filed as inhibitors; hit rate 5.9% among 310,000; also: potency is read from the fitted curve at half-maximal effect; % is scaled to controls: 0 for no effect and ±100 for the full control effect
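Luciferase-expressing parasites in RBCs, 2% Hct / 0.1% parasitemia final; RPMI 1640 + 0.5% Albumax; 37 C, 5% CO2, one generation; luminescence read-out, lower signal = inhibition.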
Starred values were filed as active, the others as inactive; ! = not active in a repeat. Unless noted, calls follow the shape of the dose curve; as a rule, active = well fitted curve in the direction sought with a large enough effect; inconclusive = small, poorly fitted or top-dose-only effect, or another doubt; inactive = no such curve, though single readings can be large; an effect the other way counts as inactive or inconclusive.

For CC[C@@H](C(=O)[C@@H](C)[C@@H](O)[C@H](C)[C@@H]1O[C@@H]([C@@H](CC)C(=O)O)CC[C@@H]1C)[C@H]1O[C@]2(C=C[C@@H](O)[C@]3(CC[C@@](C)([C@H]4CC[C@](O)(CC)[C@H](C)O4)O3)O2)[C@H](C)C[C@@H]1C the results were AMA1-RON2 inh -6%.
`COc1ccc(C(=O)Cn2c(NCCCO)nc3ccccc32)cc1OC` gave SARS PLP yeast -7%, Shiga toxin inh 1, AMA1-RON2 inh -2%, Cycloheximide cs 0, Pf growth 96h 21% and Pf growth 48h 3%.
Screening CC(=O)c1ccc(OCc2cc(C(=O)N3CCOCC3)no2)cc1 returned SARS PLP yeast 5%, Shiga toxin inh 79*, AMA1-RON2 inh 4%, Cycloheximide cs 43*, Pf growth 96h inconclusive and Pf growth 48h 46%.
Screening O=C(CSc1nccn1Cc1ccc(F)cc1)NC1CCCC1 returned SARS PLP yeast 7%, Shiga toxin inh 6, AMA1-RON2 inh 5%, Cycloheximide cs 6, Pf growth 96h 8% and Pf growth 48h 5%.
Screening CCCSc1nc(=O)n2cc(C)ccc2n1 returned SARS PLP yeast -2%, Shiga toxin inh 57*, AMA1-RON2 inh 4%, Cycloheximide cs 33*, Pf growth 96h inconclusive and Pf growth 48h 89%.
For O=C1NC[C@@H](CCCCN2C[C@H](Cc3ccccc3)N(CCc3ccc(O)cc3)C(=O)C2=O)N(Cc2ccccc2)C1=O the results were AMA1-RON2 inh 1%.
For Cc1cc(C)nc(NC(=NCCc2c[nH]c3ccccc23)NC(=O)c2ccco2)n1 the results were SARS PLP yeast 5%, Shiga toxin inh -9, AMA1-RON2 inh 8%, Cycloheximide cs -3, Pf growth 96h 5.9µM* and Pf growth 48h 6.6µM*.
For COc1ccc(OCCCC(=O)Nc2ccc3c(c2)OCCO3)cc1 the results were SARS PLP yeast -3%, Shiga toxin inh active, AMA1-RON2 inh 1%, Cycloheximide cs 11, Pf growth 96h -2% and Pf growth 48h -12%.
Screening Cc1ccc(S(=O)(=O)c2nnn3c2nc(NC2CCN(Cc4ccccc4)CC2)c2ccccc23)cc1C returned SARS PLP yeast -3%, Shiga toxin inh -5, AMA1-RON2 inh -7%, Cycloheximide cs 7, Pf growth 96h inconclusive and Pf growth 48h 2.9µM*.
O=C(CSc1nn(-c2ccc(Cl)cc2)c(=S)s1)N1CCN(C(=O)c2ccco2)CC1 was read as SARS PLP yeast -2%, Shiga toxin inh 9, AMA1-RON2 inh -8%, Cycloheximide cs 8, Pf growth 96h -14% and Pf growth 48h 4.7µM*.
COc1ccccc1NC(=O)c1ccc2ccccc2c1 was read as Shiga toxin inh 68* and Cycloheximide cs 54*.
For O=C(NC(=S)Nc1ccccc1Br)c1ccc2c(c1)OCO2 the results were SARS PLP yeast 0%, Shiga toxin inh 60*, AMA1-RON2 inh 9%, Cycloheximide cs 31*, Pf growth 96h -10% and Pf growth 48h 101%.
CC(C(=O)Nc1ccc(F)c(F)c1F)N(C)CC(=O)Nc1ccccc1Br (stereo not drawn) was read as SARS PLP yeast 15%, Shiga toxin inh -10, AMA1-RON2 inh 61%, Cycloheximide cs -4, Pf growth 96h 11% and Pf growth 48h -11%.
For CCCN1CCC(=O)N([C@H](CO)c2ccccc2)CC1 the results were SARS PLP yeast 7%, Shiga toxin inh -4, AMA1-RON2 inh 14%, Cycloheximide cs -1, Pf growth 96h -34% and Pf growth 48h 30%.
